# From PubChem BioAssay (NCATS)
# Several values for one entry are separate records, joined by “and”; a condition that tells them apart may be missing. Identical values can stand only once. Results filed as inconclusive are left out. Activity calls are given as the source filed them. The call rests on the fitted dose curve; in most records, active means well fitted inhibition curve with a large enough effect; inconclusive means small, poorly fitted or top-dose-only effect; inactive means no such curve, though single readings can be large or run the other way.
# Assay: Primary qHTS for inhibitors of nuclear receptor binding SET domain protein 2 (NSD2) in an RCH-ACV wild type WT cells (2C) (AID 1645877); further: nearly all actives have a fitted effect of over 70% in size
# Conditions: RCH-ACV (leukaemia line) NSD2 WT (2C) viability, CellTiter-Glo, 72 h; series mostly up to 44.9 µM
# Source text: Assay Provider: Jonathan D. Licht, MD
# University of Florida College of Medicine, Gainesville, FL
# Mutations in epigenetic regulators are common in relapsed pediatric acute lymphoblastic leukemia (ALL). Here, we uncovered the mechanism underlying the relapse of ALL driven by an activating mutation of the NSD2 histone methyltransferase (p.E1099K). […] Correction of this mutation restored glucocorticoid sensitivity. The transcriptional response to glucocorticoids was blocked in NSD2 mutant cells due to depressed glucocorticoid receptor (GR) levels and the failure of glucocorticoids to autoactivate GR expression. […] Pre-treatment of NSD2 p.E1099K cell lines and PDX samples with PRC2 inhibitors reversed glucocorticoid resistance in vitro and in vivo.
# High-throughput drug screening of isogenic RCH-ACV cell lines was performed at the National Center for Advancing Translational Science (NCATS), National Institutes of Health as previously described (1). Briefly, isogenic RCH-ACV NSD2 p.E1099K mutant (9B) and WT cells (2C) were plated at 500 cells/well in a 1536-well plate with a 72-hour incubation with compounds prior to addition of CellTiter-Glo to assess cell viability. NCATS libraries screened include: NPC, MIPE 5.0, Kinase and NPACT. To determine compound activity in the qHTS assay, the concentration-response data for each sample was plotted and modeled by a four-parameter logistic fit yielding IC50 and efficacy (maximal response) values. The area under the curve (AUC) of the dose-response curve ensures both efficacy (magnitude of cell killing) and potency (concentration that elicits cell killing) are accounted for in the analysis of activity.
# 1. Tobie D Lee, Olivia W Lee, Kyle R Brimacombe, Lu Chen, Rajarshi Guha, Sabrina Lusvarghi, Bethilehem G Tebase, Carleen Klumpp-Thomas, Robert W Robey, Suresh V Ambudkar, Min Shen, Michael M Gottesman, Matthew D Hall. A High-Throughput Screen of a Library of Therapeutics Identifies Cytotoxic Substrates of P-glycoprotein. Mol Pharmacol. 2019, Nov;96(5):629-640.
row,Compound,Potency
1,CC(C)c1nn(-c2c(Cl)cccc2Cl)c2nc(Cc3ccc(OCCO)cc3)[nH]c(=O)c12,25.8 nM (active) and 41.7 nM (active)
2,CN1CCN(c2ccc3nc(-c4c(N)c5c(F)cccc5[nH]c4=O)[nH]c3c2)CC1,1.16 µM (active) and 742 nM (active)
3,CC1(C)CC(=O)c2c(C(F)(F)F)nn(-c3ccc(C(N)=O)c(NC4CCC(OC(=O)CN)CC4)c3)c2C1 (stereo not given),81.7 nM (active) and 118 nM (active)
4,C[C@@]12O[C@@H](C[C@]1(O)CO)n1c3ccccc3c3c4c(c5c6ccccc6n2c5c31)CNC4=O,0.0661 µM (active)
5,C=CC(=O)Nc1cc2c(Nc3ccc(F)c(Cl)c3)ncnc2cc1OCCCN1CCOCC1,1.5 µM (active) and 2.95 µM (active)
6,Clc1cccc(-c2nnnn2Cc2cccnc2)c1Cl,inactive
7,Cc1nc2cnc3ccc(C#Cc4cccnc4)cc3c2n1-c1ccc(C(C)(C)C#N)cc1,8.2 µM (active) and 148 nM (active)
8,Cc1ccc(C(=O)Nc2cccc(C(F)(F)F)c2)cc1-c1ccc2nc(NCCN3CCOCC3)ncc2c1,1.83 µM (active) and 4.17 µM (active)
9,COc1cc2c(Oc3ccc4[nH]c(C)cc4c3F)ncnc2cc1OCCCN1CCCC1,7.28 µM (active) and 7.42 µM (active)
10,O=C(CCCCCCC(=O)Nc1ccc([C@H]2O[C@@H](CSc3nc(-c4ccccc4)c(-c4ccccc4)o3)C[C@@H](c3ccc(CO)cc3)O2)cc1)NO,2.58 µM (active) and 4.28 µM (active)
11,CN1CC[C@@H](c2c(O)cc(O)c3c(=O)cc(-c4ccccc4Cl)oc23)[C@@H](O)C1,0.332 µM (active)
12,COc1cccc(-c2ccc(NC(=O)C3=C(C(=O)O)CCC3)c(F)c2)c1,6.49 µM (active) and 3.72 µM (active)
13,COC(=O)Nc1nc2ccc(C(=O)c3ccc(F)cc3)cc2[nH]1,1.03 µM (active) and 372 nM (active)
14,CN(C)CC(C)(C)CNc1nn2c(-c3ccccc3)nnc2cc1C1CCC1,inactive
15,COc1cccc2nc(-c3cccs3)nc(NN3C(=O)C=C(C)C3=O)c12,0.263 µM (active)
16,C#Cc1cccc(Nc2ncnc3cc(OC)c(OCCCCCCC(=O)NO)cc23)c1,230 nM (active) and 296 nM (active)
17,CC[C@H](CO)Nc1nc(NCc2ccccc2)c2ncn(C(C)C)c2n1,13.2 µM (active)
18,Cc1ccc(S(=O)(=O)Nc2cc(Cl)ccc2C(=O)Nc2nc(-c3ccccc3)cs2)cc1,inactive
19,COc1c(OCCCN2CCOCC2)ccc2c3n(c(=NC(=O)c4cnc(N)nc4)nc12)CCN3,8.4 nM (active) and 60.5 nM (active)
20,Cc1ccc(NC(=O)C2(c3ccc4c(c3)OC(F)(F)O4)CC2)nc1-c1cccc(C(=O)O)c1,inactive

row,Compound,Potency
1,CC(=O)c1c(C)c2cnc(Nc3ccc(N4CCNCC4)cn3)nc2n(C2CCCC2)c1=O,1.32 µM (active)
2,O=C(c1ccc(Nc2nccc(-c3cc4ccccc4s3)n2)cc1)N1CCC(N2CCCC2)CC1,1.63 µM (active) and 1.66 µM (active)
3,Nc1ccc(C(=O)c2cc3c(ccc4ccccc43)[nH]2)cc1,1.71 µM (active)
4,COc1cc(C(C)C)c2c(c1)S(=O)(=O)N(COc1cc(=O)n3cccc(OCCN4CCCCC4)c3n1)C2=O,10.5 µM (active)
5,COc1ccc(F)c(F)c1C(=O)c1cnc(NC2CCN(S(C)(=O)=O)CC2)nc1N,325 nM (active) and 525 nM (active)
6,CN(C1CCc2c(c3ccccc3n2CC(=O)O)C1)S(=O)(=O)c1ccc(F)cc1 (stereo not given),inactive
7,Nc1cc(C(F)(F)F)c(-c2cc(N3CCOCC3)nc(N3CCOCC3)n2)cn1,728 nM (active) and 934 nM (active)
8,COc1cc(-c2nn(C3CCC(N4CCN(C(C)=O)CC4)CC3)c3ncnc(N)c23)ccc1NC(=O)c1cc2ccccc2n1C (stereo not given),258 nM (active) and 1.05 µM (active)
9,CN(C)Cc1c(C(=O)NCCOc2ccc(C(=O)NO)cc2)oc2ccccc12,515 nM (active) and 296 nM (active)
10,COc1cc2ncn(-c3cc(OCc4ccccc4C(F)(F)F)c(C(N)=O)s3)c2cc1OC,794 nM (active) and 1.18 µM (active)
11,O=C(c1cncc(Br)c1)N1CCC(N2CCCC2)CC1,inactive
12,O=C(Nc1cn[nH]c1-c1nc2ccc(CN3CCOCC3)cc2[nH]1)NC1CC1,64.9 nM (active) and 58 nM (active) and 59 nM (active)
13,Cc1cc(CN2CCN(c3c(Br)cnc4nc(-c5ccc(N6CCN(C)CC6)cc5)[nH]c34)CC2)no1,145 nM (active) and 296 nM (active)
14,CCn1nnc2c(N3CCOCC3)nc(-c3ccc(NC(=O)Nc4ccc(C(=O)N5CCN(C)CC5)cc4)cc3)nc21,46.1 nM (active) and 59 nM (active)
15,CCn1cc(-c2ccnc3[nH]c(-c4cccc(CN(C)C)c4)cc23)c(-c2ccc(NC(=O)N(C)C)cc2)n1,36.6 nM (active) and 37.2 nM (active)
16,O=C(Nc1ncc(-c2cc(C(F)F)nn2-c2c(Cl)cccc2Cl)s1)C1CC1,0.417 µM (active)
17,O=C(CCCCCCNC(=O)c1cnc(N(c2ccccc2)c2ccccc2)nc1)NO,365 nM (active) and 2.09 µM (active)
18,O=C(Nc1nc2cccc(-c3ccc(CN4CCS(=O)(=O)CC4)cc3)n2n1)C1CC1,18.3 µM (active) and 9.34 µM (active)
19,C[C@@H]1COC(Nc2ccc3ncnc(Nc4ccc(OCc5nccs5)c(Cl)c4)c3c2)=N1,11.8 µM (active)
20,O=C(O)c1ccc2c(c1)nc(Nc1cccc(Cl)c1)c1ccncc12,3.65 µM (active)
